Shown are actives, neighbours in structure and some others; about 9.4% of the full set was active somewhere.
SMN2 splice enh = increases expression of the SMN2 splice variant | 2.8% of 210,000 active | HEK293 SMN2-luciferase splicing reporter, luminescence, 30-36 h | Potency, µM (titrated, usually from 46.1 µM), for inactives: top-dose activity change, positive = activation, hits mostly activators | AID 1458; further: % of control where 0% means no effect; nearly all actives have a fitted effect of over 55% in size
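HEK293 cells carry an SMN2 […]–luciferase reporter in which exon 7 inclusion puts luciferase in frame. Cells were plated 10-12 h before compound addition, then incubated 30-36 h at 37C. ONE-Glo luminescence was read; sodium butyrate at 4.5 mM final served as control.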
Rab9 prom act = activators of Rab9 promoter | Potency, µM (highest dose often 9.22 µM), for the others: at the top dose activation, negative = inhibition, hits mostly activators | Huh7 Rab9 promoter-luciferase reporter, luminescence, 24 h | 2.8% of 320,000 active; further: % of control where 0% means no effect; nearly all actives have a fitted effect of over 60% in size
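Cells were plated at 1500 per well in reduced-serum medium with 10% FBS and left 2 h. Compound in DMSO was then added for 24 h at 37 °C. Reporter signal was read by luminescence after 10 min with luciferase detection reagent.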
ELG1 genotoxic = genotoxicity induction in ELG1-luciferase HEK293T cells | HEK293T ELG1-luciferase reporter, luminescence, 16 h | Potency, µM (top dose mostly 46 µM), inactives show at the highest dose activity change, positive = activation, hits mostly activators | 1.3% of 330,000 active | AID 504466; further: % of control where 0% means no effect; nearly all actives have a fitted effect of over 60% in size
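HEK293T cells expressing luciferase-tagged ELG1 were treated with compound or DMSO for 16 hr at 37°C. Luciferase activity was then read after 30 min with ONE-Glo at room temperature; rising signal flags genetic stress.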
NPC1 prom act = NPC1 promoter activation. Huh7 NPC1 promoter luciferase reporter, 24 h. Potency, µM (highest dose often 9.22 µM), without a hit: top-dose activation, hits mostly activators. 2.4% of 320,000 active; further: % of control where 0% means no effect; nearly all actives have a fitted effect of over 60% in size
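Quantitative HTS used a cell-based reporter: Huh7 cells stably bearing the NPC1 promoter upstream of luciferase were treated with compounds for 24 h, and promoter activation was read as luminescence.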
FLuc modulator = inhibits or activates purified firefly luciferase, miR-21 counter-screen; P08659; purified FLuc, Km substrates, luminescence inhibition; Potency, µM (series often up to 57.5 µM), for the others: at the top dose activity change, negative = inhibition, hits mostly inhibitors; 6.9% of 360,000 active; AID 588342;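 further: plate controls were vehicle for no effect and reference inhibitor for full effect; nearly all actives have a fitted effect of over 55% in size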
Target sequence (P08659 whole entry, looked up): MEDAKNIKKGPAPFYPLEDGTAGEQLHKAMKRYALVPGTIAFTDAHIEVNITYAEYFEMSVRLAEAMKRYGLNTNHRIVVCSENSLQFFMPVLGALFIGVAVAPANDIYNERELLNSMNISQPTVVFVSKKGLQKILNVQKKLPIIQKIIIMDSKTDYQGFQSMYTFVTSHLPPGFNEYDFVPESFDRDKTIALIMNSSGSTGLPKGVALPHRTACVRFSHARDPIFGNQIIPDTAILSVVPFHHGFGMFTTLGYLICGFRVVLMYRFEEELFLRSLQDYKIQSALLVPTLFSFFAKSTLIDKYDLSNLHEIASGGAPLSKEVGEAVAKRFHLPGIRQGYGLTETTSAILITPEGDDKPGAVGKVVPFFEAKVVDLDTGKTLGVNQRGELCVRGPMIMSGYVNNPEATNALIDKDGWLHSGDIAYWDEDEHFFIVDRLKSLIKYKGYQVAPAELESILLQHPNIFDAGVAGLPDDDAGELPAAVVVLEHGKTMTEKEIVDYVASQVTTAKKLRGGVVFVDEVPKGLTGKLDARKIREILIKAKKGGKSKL
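Purified P. pyralis luciferase, 10 nM final, with Km-level 10 uM D-luciferin and 10 uM ATP in 50 mM Tris acetate pH 7.5, 10 mM Mg acetate, 0.01% Tween-20, 0.05% BSA; 6-point qHTS titration about 60 µM downward; luminescence read.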
ELG1 repair inh = blocks ELG1-dependent DNA repair in HEK293T cells; HEK293T ELG1-luciferase reporter, luminescence, 16 h; DNA damage induced by 5-fluorouridine; Potency, µM (highest dose often 46.1 µM), inactives show top-dose activity change, negative = inhibition, usual class: inhibitors; 2.3% of 330,000 active; AID 504467; further: on the % scale 0 is the no-effect control and ±100 the full control effect; nearly all actives have a fitted effect of over 55% in size
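Cells (2,000 per well) received 5-fluorouridine plus test compound or DMSO and were incubated 16 hr at 37 °C, 5% CO2. Luciferase activity was read by luminescence 30 min after ONE-Glo addition; signal suppression marked inhibition of damage-induced ELG1 function.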
Active calls of the source: *; ? = inconclusive; . = no result shown; [ ] = remark or other dose. The call rests on the fitted dose curve; in most records, active means well fitted curve in the direction sought with a large enough effect; inconclusive means small, poorly fitted or top-dose-only effect, or another doubt; inactive means no such curve, though single readings can be large; an effect the other way counts as inactive or inconclusive. Potency means the concentration at half of the fitted maximal effect.

SMILES	SMN2 splice enh	Rab9 prom act	ELG1 genotoxic	NPC1 prom act	FLuc modulator	ELG1 repair inh
CC1CCCCC1NC(=O)COC(=O)c1c2c(nc3ccccc13)/C(=C/c1ccco1)CC2 (stereo not drawn)	26%	19%	1%	11%	?	?
Cn1c(NCc2ccc(Cl)cc2)nc2ccccc21	11µM*	3.5µM*	?	2.5µM*	9.5µM*	?
O=c1c(O)c(-c2cccs2)oc2ccc(Cl)cc12	?	3%	-4%	0%	?	1%
CCCC(C)C(=O)Nc1nc(C)c(-c2csc(Nc3cc(OC)ccc3OC)n2)s1 (stereo not drawn)	-28%	-3%	-1%	-19%	-1%	18µM*
Oc1ccc2ccccc2c1/C=C\c1ccc2c(Br)cc(Br)c(O)c2n1	-9%[9.22 µM]	.	.	.	.	.
Brc1ccc(/C=N/c2nc3ccccc3n2CCN2CCOCC2)cc1	8%	-1%	2%	-2%	24µM*	-1%
COc1ccc(NC(=O)c2cccs2)c([N+](=O)[O-])c1	20%	4µM*	?	?	?	?
COc1cc(SC)ccc1C(=O)NCCc1ccccc1	10µM*	3.5µM*	?	3.5µM*	6µM*	?
Cc1cc(C)c2c(=O)c3c(oc2c1)C(=O)N(CCCOC(C)C)C3c1ccccc1F (stereo not drawn)	0%	.	.	.	-9%	.
COc1cc2c(cc1NC(=O)C1CCCO1)oc1ccccc12 (stereo not drawn)	25µM*	3.5µM*	4.6µM*	4µM*	6µM*	?
COc1ccc(C(=O)N/N=C/c2c(CO)cnc(C)c2O)cc1	-73%	0%	-10%	1%	21µM*	13µM*
Cc1oc2ccc(O)c(CN3CCN(C)CC3)c2c1C(=O)Nc1ccc(C(C)C)cc1	9%	.	.	.	-3%	.
COc1ccc(-c2cc(C(=O)OC3CCOC3=O)c3ccccc3n2)cc1 (stereo not drawn)	5%	-5%	9%	2%	7.6µM*	?
CC1=C/C(=C(/c2ccc(O)c(C)c2)c2ccccc2S(=O)(=O)O)C=CC1=O	.	-6%	-1%	-5%	?	2%
Cc1cccc(OCc2nc(-c3nonc3N)no2)c1C	10µM*	?	10µM*	3.2µM*	?	?
Cn1c(-c2ccc(Br)o2)nc2cc(Br)ccc21	14µM*	1.1µM*	?	1.4µM*	1.9µM*	?
Cc1ccc(S(=O)(=O)CCc2ccccn2)cc1	18%	-1%	1%	0%	0%	16%
Nc1c(C(=O)N/N=C/c2ccccc2)cnn1-c1ccccc1	.	0.63µM*	?	1.1µM*	5.4µM*	?
O=C(Nc1ccc(CN2CCOCC2)cc1)c1ccc(Br)o1	.	?	?	3.2µM*	19µM*	?
Cc1nn2c(=O)cc(COc3ccc(/C=C(\C#N)C(=O)Nc4ccc(F)cc4)cc3)nc2s1	-9%	.	.	.	2%	.
c1ccc(C[C@H]2CNCCN2CC2(c3ccccc3)CC2)cc1	.	0%	0%	-4%	-3%	-3%
CN(CC(=O)Nc1cccc(F)c1)C(=O)c1cn(-c2ccccc2)nc1-c1ccccc1	.	13%	-7%	5%	?	19%
CC(CC(=O)Nc1ccc2c(c1)OCCO2)c1ccccc1 (stereo not drawn)	11µM*	?	?	?	?	?
COc1nc2cc(C)ccc2cc1-c1noc(-c2cccnc2)n1	-8%	1%	0%	5%	2%	15%
C/C(=N\Nc1nc2ccccc2[nH]1)c1cc2ccccc2o1	13µM*	?	?	16%	2.4µM*	?
SMILES	SMN2 splice enh	Rab9 prom act	ELG1 genotoxic	NPC1 prom act	FLuc modulator	ELG1 repair inh
NC(=O)c1ccsc1NC(=O)C1CCCCC1	-16%	-7%	15%	7%	-21%	?
COc1ccc(-c2cc(-c3nnc(COC(=O)CC4CC5CCC4C5)o3)c3ccccc3n2)cc1OC (stereo not drawn)	-13%	-1%	-2%	-5%	?	18µM*
Cc1cc(C)n2nc(-c3ccc(Br)cc3)cc2n1	.	?	?	3.5µM*	2.7µM*	?
CCOC(=O)c1cnc2c(N=Nc3ccccc3)c(N)nn2c1N	16µM*	1.1µM*	?	1.1µM*	0.95µM*	?
CCOC(=O)CSC1=NC(=O)/C(=C/c2ccc(Br)cc2)S1	.	-9%	?	-5%	15µM*	?
COc1ccccc1NC(=O)CSc1cn(CC(=O)N2CCCC2)c2ccccc12	.	.	.	.	-9%	.
O=C(Nc1ccccn1)c1ccc2ccccc2c1O	.	3.2µM*	23%	3.2µM*	21µM*	?
O=C(NC(=S)Nc1nc2ccc(F)cc2s1)c1ccco1	10µM*	2.5µM*	?	6%	1.3µM*	?
CCOc1ccc(CNC(=O)C2=Cc3cc(Br)ccc3OC2)cc1OC	.	.	.	.	-8%	.
Cc1ccc(C(=O)Nc2ccc3ccccc3c2)cc1	.	0.22µM*	0.29µM*	0.1µM*	0.076µM*	?
Cc1cccc(-c2nc3c4ccccc4nc(N4CCN(c5ccccc5F)CC4)n3n2)c1	4%	.	.	.	-13%	.
COc1ccc(-c2nc3cnc(N4CCNCC4)nc3n(CCC#N)c2=O)cc1	-3%	.	.	.	.	.
COc1ccccc1OCCSc1nc2ccccc2c(=O)[nH]1	?	15%	?	16%	?	?
COc1ccc(NC(=S)Nc2ccc(N(C)C(C)=O)cc2)cc1	-5%	5%	0%	1%	-3%	5%
CCN(CC)S(=O)(=O)c1ccc2c(c1)N(CC(=O)NCCCN1CCN(c3cc(C)ccc3C)CC1)C(=O)CO2	.	.	.	.	-1%	.
COc1ccc(C(=O)Oc2cc(/C=N/NC(N)=S)ccc2OC)cc1	9%	-6%	2%	-5%	-13%	?
COc1ccc(-c2ccc(C(=O)O)c(=O)[nH]2)cc1	?	24%	7%	1%	-3%	7%

From PubChem BioAssay
